Records with an inconclusive call do not appear. Active and inactive are the calls of the source. Calls come from the whole dose curve; as a rule, active = well fitted cell-killing curve with a large enough effect in the repeat runs; inconclusive = weak or mixed curves, or effect the other way; inactive = no such curve, though single readings can be large or run the other way. Positions of bridges follow the written chain, without caps; N, C: chain ends. Where a SMILES comes first, the peptide text is derived from it. Non-standard residues stand in square brackets, D forms with d. Residues, ends and D or L forms follow the SMILES beside them. hArg = N=C(N)NCCCC[C@H](N)C(=O)O; Mpa = O=C(O)CCS

The source of these data is PubChem BioAssay (Tox21).
% is set by controls: 0 for no effect and ±100 for the full control effect.

The nature of this assay: qHTS assay to identify small molecule antagonists of the vitamin D receptor (VDR) signaling pathway - cell viability counter screen (AID 743225). Note: nearly all actives have a fitted effect of over 50% in size. The following applies: VDR-bla HEK293T viability, CellTiter-Glo luminescence, 16 h; series mostly up to 61 µM; viability change, negative = cytotoxic: at the top concentration. An excerpt:
U.S. Tox21 Program National Center for Advancing Translational Sciences [NCATS] NIH Chemical Genomics Center [NCGC] U.S. Environmental Protection Agency [EPA] National Institutes of Environmental Health Sciences [NIEHS] National Toxicology Program [NTP] U.S. Food and Drug Administration [FDA] Tox21 Assay Overview: The vitamin D receptor (VDR), a member of nuclear hormone receptor superfamily, plays a critical role in calcium homeostasis and bone metabolism. It is also involved in cell differentiation and growth, and thrombogenicity. To identify the compounds that inhibit VDR signaling, the VDR-UAS-bla HEK 293T cell line (Invitrogen, Carlsbad, CA, USA) containing a beta-lactamase reporter gene under the control of an upstream activator sequence (UAS) was used to screen the Tox21 10K compound library. The cytotoxicity of the Tox21 compound library against the VDR-bla cell line was tested in parallel by measuring the cell viability using CellTiter-Glo assay (Promega, Madison, WI) in the same wells.
Tox21 Assay Protocol Summary: VDR-bla cells were dispensed at 2,000 cells/5 uL of assay medium per well into black wall/clear-bottom 1536-well plates using a Multidrop Combi (Thermo Fisher Scientific, Waltham, MA) dispenser. After the assay plates were incubated at a 37C and 5% CO2 for 4 h, 23 nL of compounds dissolved in DMSO, positive controls or DMSO only was transferred to the assay plate by a Pintool station (Kalypsys, San Diego, CA), followed by addition of 1 uL of 1-alpha, 25-Dihydroxy Vitamin D3 (3 nM, final concentration in the wells) using a Bioraptr Flying Reagent Dispenser (FRD) workstation (Beckman Coulter, Indianapolis, IN). The plates were incubated at 37C and 5% CO2 for 16 h, and then 1 uL of LiveBLAzerTM B/G FRET substrate was added using a Bioraptr FRD. The plates were incubated at room temperature for 2 h and fluorescence intensity was measured by an Envision plate reader (PerkinElmer, Shelton, CT). For cell viability readout that measures cytotoxicity, 3 ul/well of CellTiter-Glo reagent was added into the assay plates using a Bioraptr FRD. After 30 min incubation at room temperature, the luminescence intensity in the plates was measured using a ViewLux plate reader (PerkinElmer).
`COc1cc2c(cc1OC)CN(C(=O)[C@H](C)N[C@@H](CCc1ccccc1)C(=O)O)[C@H](C(=O)O)C2`: the “viability change, negative = cytotoxic” value was -6.07% (inactive).
With `C=C(C)C1CC=C(C)C(=O)C1` (stereo not given), the “viability change, negative = cytotoxic” value was -4.82% (inactive).
Next, `CC(C)C[C@@H]1[C@H](c2ccccc2)OC(=O)N1CCCN1CCCCCC1`: 0.941% (inactive); `CC(C)=CCC/C(C)=C/COC=O`: 5.23% (inactive); `ONc1ccccc1`: 14.7% [at 78.8 µM] (inactive).
For `CC/C=C\CCOC(=O)c1ccccc1O`, the “viability change, negative = cytotoxic” value is 11.8% (inactive).
Consider `Cc1c(NC(=O)c2cccnc2)c(=O)n(-c2ccccc2)n1C`, for which the “viability change, negative = cytotoxic” value is 0.128% (inactive).
The result for `CCCCCC/C=C/C(=O)OC` reads 6.03% (inactive); that for `Cc1ccc(C(C)NC(=O)[C@@H](NC(=O)OC(C)C)C(C)C)cc1` (stereo not given in full), 2.23% (inactive); that for `CC(=O)N[C@@H](CO)C(=O)N[C@@H](CC(=O)O)C(=O)N[C@@H](CCCCN)C(=O)N1CCC[C@H]1C(=O)O` (Ac-SDKP-OH), 5.15% (inactive).
Turning to `CO/N=C(/C(=O)N[C@@H]1C(=O)N2C(C(=O)[O-])=C(C[n+]3ccn4ncccc43)CS[C@H]12)c1nsc(N)n1`, the “viability change, negative = cytotoxic” value is 1.37% (inactive).
On to `CC(=O)CCC1=C(C)CCCC1(C)C`, for which the “viability change, negative = cytotoxic” value is -30% (inactive).
The result for `OC[C@H]1O[C@@H](O[C@@H]2[C@@H](CO)O[C@](O)(CO)[C@H]2O)[C@H](O)[C@@H](O)[C@H]1O` reads 16.7% (inactive); that for `C=CC/C=C/C`, 17.1% [at 78.8 µM] (inactive).
In the case of `CCCCOC(=O)[C@H](C)O`, the “viability change, negative = cytotoxic” value was -6.19% (inactive).
Next, `CCCCCC(C)O` (stereo not given): 2.7% (inactive); `C=Cc1ccc(C(C)(C)C)cc1`: 4.25% (inactive); `O=C(O)CNC(=O)CNC(=O)CNC(=O)CSC(=O)c1ccccc1`: -0.0285% (inactive).
The result for `N[C@@H](CSCCCO)C(=O)O` reads 3.2% [at 28.5 µM] (inactive); that for `CCN(CC)CCN`, 3.11% (inactive); that for `CC1CC(=O)CC(C)(C)C1` (stereo not given), 3.13% (inactive).
Next, `CC(C)OC(=O)OCOP(=O)(CO[C@H](C)Cn1cnc2c(N)ncnc21)OCOC(=O)OC(C)C`: 1.82% (inactive); `CCC(C)C(=O)OCCc1ccccc1` (stereo not given): 5.53% (inactive).
In the case of `O=C(NCN1CCOCC1)c1cnccn1`, the “viability change, negative = cytotoxic” value was -5.1% (inactive).
As for `CC(=O)OCC(=O)Nc1cc(C#N)cc(NC(=O)COC(C)=O)c1Cl`, the “viability change, negative = cytotoxic” value was 2.49% (inactive).
Next, `CC1=NN(c2ccc(S(=O)(=O)O)cc2)C(=O)C1`: -0.801% (inactive); `NC(=O)[C@@H]1CSSCCC(=O)N[C@@H](CCCCN=C(N)N)C(=O)NCC(=O)N[C@@H](CC(=O)O)C(=O)N[C@@H](Cc2c[nH]c3ccccc23)C(=O)N2CCC[C@H]2C(=O)N1` ([Mpa][hArg]GDWPC-NH2; disulfide 1-7): -0.788% (inactive); `CC(O)COC(C)(C)C` (stereo not given): 22.4% (inactive).
In the case of `C/C=C(\C)C(C)=O`, the “viability change, negative = cytotoxic” value was 5.85% (inactive).
In the case of `CN(C)CC/C=C1/c2ccccc2COc2ccc(CC(=O)O)cc21`, the “viability change, negative = cytotoxic” value is -13.8% (inactive).
The result for `Cc1c(Cl)cccc1Cl` reads -6.56% (inactive); that for `Cc1ccc(N)cc1S(=O)(=O)O`, -15.3% (inactive).
For the compound `O=C(Cl)c1ccccc1[N+](=O)[O-]`, the “viability change, negative = cytotoxic” value was 5.96% [at 78.8 µM] (inactive).
The result for `CNCCS(=O)(=O)O` reads 14.6% [at 78.8 µM] (inactive); that for `Cn1c(=O)c2[nH]c(Br)nc2n(C)c1=O`, 12.9% (inactive); that for `CC(C)C1OCCN1CCOC(=O)NCCCCCCNC(=O)OCCN1CCOC1C(C)C` (stereo not given), 9.23% (inactive).
For `CO[Si](CCCn1c(=O)n(CCC[Si](OC)(OC)OC)c(=O)n(CCC[Si](OC)(OC)OC)c1=O)(OC)OC`, the “viability change, negative = cytotoxic” value was 11% (inactive).
Take `CC(C)(C)NC[C@H](O)COc1cccc2c1CCCC2=O`: the “viability change, negative = cytotoxic” value is -5.31% (inactive).
On to `N[C@@H](Cc1ccc(O)cc1)C(=O)O`, for which the viability change, negative = cytotoxic was 7.41% [at 6.95 µM] (inactive).
On to `CCCCOC(=O)C(C)O` (stereo not given), for which the “viability change, negative = cytotoxic” value is 0.985% (inactive).
